Laboratory results from PubChem BioAssay.
Active and inactive are the calls of the source.

Key:
[1] = small molecules captured by biotinylated probe aFSTL3 – biochemical, small-molecule microarray, fluorescence 635/667, stem cell growth factor project, primary screen (AID 1064); details: higher = more signal;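 further: measures binding of the biotinylated anti-FSTL3 antibody to printed compounds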
[2] = binders from COS7 lysate, DM2A8 probe, primary screen, torsin A project, cell lysate, small-molecule microarray, fluorescence 635/667 (AID 1065); details: higher = more signal, COS7 lysate expressing mutant human TOR1A
[3] = small molecules captured by biotinylated probe aFGF2 – biochemical, small-molecule microarray, fluorescence 635/667, stem cell growth factor project, primary screen (AID 1067); details: higher = more signal;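 further: measures binding of biotinylated aFGF2 protein to printed compounds on slides; z-score merges feature fluorescence and signal-to-noise across triplicate slides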
[4] = small molecules captured by biotinylated probe aFGF10 – biochemical, small-molecule microarray, fluorescence 635/667, stem cell growth factor project, primary screen (AID 1071); details: higher = more signal;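 further: score merges 667 nm spot intensity and signal to noise from triplicate slides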
[5] = biological target: Neurogenic locus notch homolog protein 2 (Homo sapiens) (UniProt Q04721); assay: small molecules binding Notch2 protein – biochemical, small-molecule microarray, 635 nm fluorescence, stem cell growth factors, primary screen (AID 1073); details: higher = more signal
[6] = biological target: Pro-neuregulin-1, membrane-bound isoform (Homo sapiens) (UniProt Q02297); assay: small molecules binding neuregulin-1 protein – biochemical, small-molecule microarray, fluorescence 635/667, psychiatric disease protein project, primary screen (AID 1075); details: NRG1 binding, 635 nm fluorescence, higher = more signal;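 further: score combines 667 nm spot fluorescence with signal to noise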
[7] = test system: Neuregulin-1 EGF-like domain; assay: small molecules binding NRG1 EGF domain – biochemical, small-molecule microarray, 635 nm fluorescence, primary screen (AID 1081); details: higher = more signal;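 further: binding of the protein to compounds printed on small-molecule microarray slides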
[8] = FRG1 expression reporter modulators in myotubes – cell-based, C2C12 myotubes, firefly/Renilla luciferase, luminescence, FRG1 inhibition for FSHD, primary screen (AID 1084); details: FRG1 promoter luciferase, higher = more signal, called active from +8 up or from −8 down
[9] = small molecules captured by biotinylated probe aFST – biochemical, small-molecule microarray, fluorescence 635/667, stem cell growth factor project, primary screen (AID 1086); details: higher = more signal;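 further: score merges 667 nm fluorescence with signal-to-noise of each printed compound spot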
[10] = binders of probe aHhip on microarray, primary screen, stem cell growth factor project, biochemical, small-molecule microarray, fluorescence 635/667 (AID 1087); details: higher = more signal;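 further: score merges spot fluorescence at 667nm with spot signal to noise ratio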
[11] = test system: PRMT1 (protein arginine N-methyltransferase 1); assay: small molecules binding arginine methyltransferase PRMT1 – biochemical, small-molecule microarray, 635 nm fluorescence, primary screen (AID 1088); details: higher = more signal;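 further: binding of Prmt1 protein to compounds spotted on small-molecule microarray slides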
[12] = growth effects on S. cerevisiae YJM789 – YJM789 clinical isolate, OD600, 24 h, basal, primary screen (AID 1089); details: higher = more signal, called active from +8 up or from −8 down;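 further: growth of clinical yeast isolate S. cerevisiae YJM 789 seeded 1000 cells per well; test concentration not given here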
[13] = S. pombe growth modifiers, basal conditions – strain 972, OD600, 24 h, no modulator, primary screen (AID 1090);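 further: basal condition with compound alone and no growth modifier present; test concentration not given here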; details: S. pombe 972 growth, higher = more signal, called active from +8 up or from −8 down
[14] = budding yeast growth modifiers under rapamycin – strain BY4716, OD600, 96 h, primary screen (AID 1091); further: test concentration not given here; details: S. cerevisiae BY4716 + rapamycin, higher = more signal, called active from +8 up or from −8 down
[15] = biological target: Torsin-1A-interacting protein 2 (Homo sapiens) (UniProt Q8NFQ8); assay: small molecules binding lysate-expressed LULL1 – cell lysate, human LULL1 lysate, 635/667 nm fluorescence, primary screen (AID 1092); details: small-molecule microarray, hLULL1 lysate binding, 635 nm fluorescence; higher = more signal;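 further: probe is lysate of COS7 cells overexpressing human LULL1; score merges per-feature 667 nm fluorescence with signal-to-noise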
[16] = optical density change of DRC41 E. coli – strain DRC41, OD650, 24 h, E. coli filamentation project, primary screen (AID 1093);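 further: MC1000 strain lacking acrAB efflux and sulA so SOS filamentation is blocked; test concentration not given here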; details: E. coli DRC41 growth, higher = more signal, called active from +8 up or from −8 down
[17] = probe aLefty2 binding to arrayed compounds – biochemical, biotinylated probe, 635/667 nm fluorescence, primary screen (AID 1094); details: small-molecule microarray, higher = more signal;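 further: score merges spot fluorescence near 667 nm with spot signal-to-noise ratio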
[18] = test system: Noggin (protein binding on small-molecule microarray); assay: small molecules binding Noggin protein – biochemical, 635/667 nm fluorescence, primary screen (AID 1095); details: 635 nm fluorescence, higher = more signal;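 further: score merges 667 nm feature fluorescence with signal to noise over triplicate slides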
[19] = biological target: Neurogenic locus notch homolog protein 3 (Homo sapiens) (UniProt Q9UM47); assay: small molecules binding NOTCH3 protein – biochemical, 635/667 nm fluorescence, primary screen (AID 1096); details: small-molecule microarray, 635 nm fluorescence, higher = more signal
[20] = probe aEGFR binding to arrayed compounds – biochemical, biotinylated probe, 635/667 nm fluorescence, primary screen (AID 1097); details: small-molecule microarray, higher = more signal;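 further: probe is a biotinylated anti-EGFR antibody binding compounds printed on slides; score combines fluorescence near 667 nm and signal to noise of each spot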

Pro-neuregulin-1, membrane-bound isoform (Homo sapiens), sequence (Q02297 whole entry, looked up, the tested form may be a part, canonical isoform): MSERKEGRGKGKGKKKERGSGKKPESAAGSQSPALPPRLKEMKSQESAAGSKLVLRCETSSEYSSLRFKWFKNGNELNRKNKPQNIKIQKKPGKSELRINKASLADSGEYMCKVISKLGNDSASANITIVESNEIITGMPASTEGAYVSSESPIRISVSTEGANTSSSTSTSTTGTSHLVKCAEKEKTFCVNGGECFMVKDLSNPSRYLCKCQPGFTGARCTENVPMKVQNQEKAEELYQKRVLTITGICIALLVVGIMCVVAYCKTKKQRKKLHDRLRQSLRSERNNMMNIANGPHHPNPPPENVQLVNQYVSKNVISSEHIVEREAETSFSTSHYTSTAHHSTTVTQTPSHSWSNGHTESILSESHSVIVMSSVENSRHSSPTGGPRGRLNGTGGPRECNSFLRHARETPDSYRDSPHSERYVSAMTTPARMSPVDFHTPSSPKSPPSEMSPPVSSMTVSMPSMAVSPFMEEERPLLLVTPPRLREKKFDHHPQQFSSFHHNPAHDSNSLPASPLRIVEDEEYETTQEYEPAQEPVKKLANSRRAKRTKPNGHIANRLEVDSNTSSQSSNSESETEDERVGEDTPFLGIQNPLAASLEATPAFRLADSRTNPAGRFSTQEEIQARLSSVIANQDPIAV
Torsin-1A-interacting protein 2 (Homo sapiens), sequence (Q8NFQ8 whole entry, looked up): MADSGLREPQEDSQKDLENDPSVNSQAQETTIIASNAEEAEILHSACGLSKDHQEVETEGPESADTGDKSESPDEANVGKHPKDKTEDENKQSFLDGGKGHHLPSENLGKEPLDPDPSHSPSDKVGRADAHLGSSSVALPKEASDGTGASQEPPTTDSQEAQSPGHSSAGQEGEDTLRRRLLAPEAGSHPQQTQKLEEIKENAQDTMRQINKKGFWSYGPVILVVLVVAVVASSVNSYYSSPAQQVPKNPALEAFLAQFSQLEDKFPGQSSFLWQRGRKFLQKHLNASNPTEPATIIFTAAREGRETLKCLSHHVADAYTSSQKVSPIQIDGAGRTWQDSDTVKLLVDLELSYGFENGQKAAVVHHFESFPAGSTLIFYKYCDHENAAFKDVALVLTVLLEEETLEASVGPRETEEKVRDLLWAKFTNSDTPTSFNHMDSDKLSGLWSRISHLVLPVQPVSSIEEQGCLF
Neurogenic locus notch homolog protein 3 (Homo sapiens), sequence (Q9UM47 whole entry, looked up): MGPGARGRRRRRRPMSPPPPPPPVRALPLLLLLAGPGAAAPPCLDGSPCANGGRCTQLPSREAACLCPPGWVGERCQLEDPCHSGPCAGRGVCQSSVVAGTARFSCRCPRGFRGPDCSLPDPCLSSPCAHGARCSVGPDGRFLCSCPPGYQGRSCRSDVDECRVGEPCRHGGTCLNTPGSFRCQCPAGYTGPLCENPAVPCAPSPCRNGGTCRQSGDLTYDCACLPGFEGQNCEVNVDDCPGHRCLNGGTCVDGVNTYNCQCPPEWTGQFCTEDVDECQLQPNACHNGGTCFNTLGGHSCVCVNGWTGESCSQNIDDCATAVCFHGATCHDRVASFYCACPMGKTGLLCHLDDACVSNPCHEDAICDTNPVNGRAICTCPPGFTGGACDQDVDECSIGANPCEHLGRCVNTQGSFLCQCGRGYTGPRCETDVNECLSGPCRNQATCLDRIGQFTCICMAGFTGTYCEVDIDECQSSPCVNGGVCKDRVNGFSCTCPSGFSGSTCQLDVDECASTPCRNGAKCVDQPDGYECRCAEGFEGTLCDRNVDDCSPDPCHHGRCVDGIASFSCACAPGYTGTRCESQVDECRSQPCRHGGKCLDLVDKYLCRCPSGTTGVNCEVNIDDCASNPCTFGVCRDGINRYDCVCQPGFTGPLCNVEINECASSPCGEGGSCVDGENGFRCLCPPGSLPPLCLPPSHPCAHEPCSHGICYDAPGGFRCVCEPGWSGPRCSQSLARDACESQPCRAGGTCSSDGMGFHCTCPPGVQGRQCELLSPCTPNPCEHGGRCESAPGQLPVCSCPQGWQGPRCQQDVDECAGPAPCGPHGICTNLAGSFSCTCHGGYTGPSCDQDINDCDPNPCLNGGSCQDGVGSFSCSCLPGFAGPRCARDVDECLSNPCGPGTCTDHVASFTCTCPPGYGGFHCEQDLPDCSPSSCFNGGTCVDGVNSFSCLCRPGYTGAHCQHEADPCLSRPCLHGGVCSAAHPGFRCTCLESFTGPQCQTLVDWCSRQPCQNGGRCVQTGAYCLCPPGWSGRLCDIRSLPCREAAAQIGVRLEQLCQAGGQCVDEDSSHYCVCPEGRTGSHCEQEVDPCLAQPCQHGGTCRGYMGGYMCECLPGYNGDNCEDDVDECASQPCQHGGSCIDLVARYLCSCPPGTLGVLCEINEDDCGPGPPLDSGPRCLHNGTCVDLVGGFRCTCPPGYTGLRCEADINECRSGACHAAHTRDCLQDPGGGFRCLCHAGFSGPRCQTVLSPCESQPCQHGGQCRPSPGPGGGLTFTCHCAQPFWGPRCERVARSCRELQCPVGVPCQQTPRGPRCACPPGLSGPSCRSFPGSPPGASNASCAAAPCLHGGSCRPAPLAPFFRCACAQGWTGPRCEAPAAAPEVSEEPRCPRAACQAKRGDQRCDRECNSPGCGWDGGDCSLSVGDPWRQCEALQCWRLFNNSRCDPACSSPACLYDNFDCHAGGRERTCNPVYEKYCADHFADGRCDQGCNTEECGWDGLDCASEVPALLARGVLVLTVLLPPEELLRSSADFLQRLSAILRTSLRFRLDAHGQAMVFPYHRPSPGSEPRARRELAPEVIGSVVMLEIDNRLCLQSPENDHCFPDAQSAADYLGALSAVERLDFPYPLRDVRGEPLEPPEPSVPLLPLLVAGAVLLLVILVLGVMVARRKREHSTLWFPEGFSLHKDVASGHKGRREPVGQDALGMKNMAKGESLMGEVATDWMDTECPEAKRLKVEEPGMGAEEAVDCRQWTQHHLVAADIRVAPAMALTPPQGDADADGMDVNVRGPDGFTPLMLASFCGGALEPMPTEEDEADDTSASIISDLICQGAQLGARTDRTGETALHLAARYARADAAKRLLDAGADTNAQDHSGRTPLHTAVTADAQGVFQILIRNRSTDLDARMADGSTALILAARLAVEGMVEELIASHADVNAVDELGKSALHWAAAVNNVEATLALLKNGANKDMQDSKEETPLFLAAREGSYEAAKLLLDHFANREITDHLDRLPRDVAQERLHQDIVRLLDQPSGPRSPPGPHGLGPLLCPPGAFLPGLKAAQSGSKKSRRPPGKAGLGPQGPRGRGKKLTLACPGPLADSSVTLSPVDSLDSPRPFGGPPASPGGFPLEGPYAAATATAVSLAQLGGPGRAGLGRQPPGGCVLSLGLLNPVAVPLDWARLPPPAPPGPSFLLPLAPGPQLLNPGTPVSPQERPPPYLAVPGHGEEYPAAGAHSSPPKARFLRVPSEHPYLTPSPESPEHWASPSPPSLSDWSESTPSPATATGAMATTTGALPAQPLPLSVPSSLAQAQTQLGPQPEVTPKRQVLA

SMILES	composite z-score [1]	composite z-score [2]	composite z-score [3]	composite z-score [4]	composite z-score [5]	composite z-score [6]	composite z-score [7]	z-score [8]	composite z-score [9]	composite z-score [10]	composite z-score [11]	z-score [12]	z-score [13]	z-score [14]	composite z-score [15]	z-score [16]	composite z-score [17]	composite z-score [18]	composite z-score [19]	composite z-score [20]
CCCNC(=O)[C@@H]1c2ccccc2C(=O)N(Cc2cc(C(F)(F)F)cc(C(F)(F)F)c2)[C@H]1c1ccc(CO)cc1	0.684	-0.27	0.0064	0.0859	0.394	0.519	1.2	-0.0626 (inactive)	0.361	0.0895	1.09	0.73 (inactive)	-1.69 (inactive)	-0.262 (inactive)	1.34	0.315 (inactive)	0.0758	0.261	0.523	-0.0255
CC(C)(C)OC(=O)CC[C@]1(C(=O)NCc2ccccc2)COC(c2ccc(OCCCO)cc2)=N1	0.508	1.3	-0.0675	0.0174	0.431	1.79	1.1	-2.97 (inactive)	0.613	-0.0047	0.712	-1.08 (inactive)	-0.413 (inactive)	-1.64 (inactive)	3.14	1.93 (inactive)	0.0325	-0.148	-0.0559	-0.058
CC(C)CNC(=O)[C@@H]1c2ccccc2C(=O)N(Cc2ccc(OC(F)(F)F)cc2)[C@H]1c1ccc(CO)cc1	-0.0768	0.849	-0.0095	0.34	0.988	1.15	1.21	-2.61 (inactive)	0.941	-0.206	1.54	-1.87 (inactive)	-2.91 (inactive)	-1.06 (inactive)	3.01	3.96 (inactive)	-0.0329	1.3	1.04	0.0378
C=CCNC(=O)[C@H]1[C@@H]2C(=O)O[C@@H](c3ccccc3)[C@@H](c3ccccc3)N2[C@@H](c2ccc(OCCO)cc2)[C@]12C(=O)Nc1ccc(C#CCCO)cc12	0.268	1.14	-0.0901	-0.168	-0.23	1.08	1.15	-4.1 (inactive)	0.219	-0.0994	1.57	0.443 (inactive)	-1.91 (inactive)	2.38 (inactive)	2.42	2.71 (inactive)	-0.148	0.292	0.73	-0.087
COC(=O)C(CC#Cc1ccc2c(c1)[C@]1(C(=O)N2)[C@H](c2ccccc2OCCO)N2[C@H](c3ccccc3)[C@H](c3ccccc3)OC(=O)[C@H]2[C@@H]1C(=O)N1CCCCCCC1)C(=O)OC	4	2.62	0.984	1.28	1.54	2.17	0.982	0.62 (inactive)	3.71	2.52	1.53	0.349 (inactive)	0.958 (inactive)	1.06 (inactive)	4.89	1.83 (inactive)	1.93	2.02	1.09	1.44
